Out of some 85,000 compounds screened, about 5,100 (6%) were called active. This excerpt belongs to a sample that is enriched for actives. Unmarked numbers belong to inactive results.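 The calls were made as follows: active = viability at or below 40%; inactive = viability above 40%.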

This assay is described as follows: H69AR cell viability reduction – human, 86K library, primary screen (AID 598).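 Also: multidrug resistant small cell line overexpressing MRP-1 efflux transporter; 100% = mean luminescence of untreated control wells.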 Conditions: H69AR lung tumor viability, ATP luminescence, 72 h; at 10 µM; stronger effect = lower value.
On to `COc1ccc2c(c1)CCc1c(C(=O)N3CCc4ccccc4C3)noc1-2`, for which the viability – broadly, a read-out of living cells in per cent, often relative to untreated cells – was 94.9%.
As for `O=C(/C=C/NNC(=O)c1cccc(Br)c1)c1ccccc1`, the viability was 61.5%.
Turning to `C=CCN(C(=O)Cn1ncc2c1-c1cc(C)ccc1OC2)c1ccccc1`, the viability was 84.9%.
For the compound `CC(=O)Nc1ccc(S(=O)(=O)N2CCN(C(=O)c3ccccc3F)CC2)cc1`, the viability was 85.2%.
The result for `Cc1ccc(C(CC(=O)O)Nc2nc(N3CCCCC3)nc(N3CCCCC3)n2)cc1` (stereo unspecified) reads 108%; that for `CCCc1nc2ccccc2c(=O)n1/N=C/c1ccc(O)c(O)c1`, 15.8% (active); that for `C=C(C)COc1ccc(-c2n[nH]c(C)c2-c2ccccc2)c(O)c1`, 95.5%.
As for `O=C(NCc1cccnc1)Nc1ccccc1F`, the viability is 98.8%.
Take `COc1ccc(Br)cc1CN1CCN(C(=O)c2cccc(OC)c2OC)CC1`: the viability was 70.4%.
On to `c1ccc2c(-c3nn4nnnc4c4ccccc34)cccc2c1`, for which the viability is 64.8%.
In the case of `CC1CC2=C(CC1/C=N/NC(N)=S)C(C)(C)CCC2` (stereo unspecified), the viability is 2.3% (active).
The result for `Cc1c(Nc2nc3ccccc3nc2NS(=O)(=O)c2cccs2)c(=O)n(-c2ccccc2)n1C` reads 85.5%; that for `Cc1ccc(Cc2c(C)nc3nc(SCC(=O)NCCN4CCOCC4)nn3c2C)cc1`, 93.9%; that for `CC(C)C[C@@H](N)c1nnc(SCC(=O)c2ccc(Cl)cc2)o1`, 86.9%.
For `Cc1nn(CC(=O)Nc2ccc3c(c2)nc(CN2CCCCC2)n3C)c(=O)c2ccccc12` the value was 104%; for `Cc1cc(C(F)F)n2nc(C(=O)Nc3ccc(S(=O)(=O)NC45CC6CC(CC(C6)C4)C5)cc3)nc2n1`, 115%; for `COc1ccc(Nc2nc(=O)[nH]nc2C)cc1`, 95.5%.
The result for `CSc1nc(C)cc(SC(C(C)=O)C(=O)Nc2ccccc2)n1` (stereo unspecified) reads 100%; that for `COc1cc2c(cc1OC)CN(C(=O)c1cc(=O)c3ccccc3o1)CC2`, 18.1% (active).
On to `Cc1ccccc1-n1c(C)cc(/C=C2\NC(=O)NC2=O)c1C`, for which the viability is 85.6%.
For `Cc1ccc(/C=N/NC(=O)C2=NNC(c3ccccc3)(c3ccccc3)C2)c(O)c1` the value was 40.7%.
For `O=C(Nc1ccc(S(=O)(=O)N2CCc3ccccc3C2)cc1)c1ccccc1` the value was 69%; for `COc1cccc2sc(Nc3nc(C)c(C(C)=O)s3)nc12`, 32.5% (active); for `Cc1ccc(F)c(NC(=O)CCc2ccccc2)c1`, 97.8%.
The result for `CCNS(=O)(=O)c1ccc(NC(=O)Nc2cccc(OC)c2)cc1` reads 82.3%; that for `O=C(CO/N=C/c1ccccc1O)NNC(=O)c1ccccc1Cl`, 102%; that for `CCc1cccc(C)c1N(C(=O)Cn1c(CO)nc2ccccc21)C(C)COC` (stereo unspecified), 71%.
In the case of `O=C1c2ccccc2C(=O)N1CCCc1nc(-c2ccccc2)no1`, the viability was 95.5%.
On to `Cc1cccc2nc(CSc3nc4[nH]ncc4c(=O)n3-c3cccc(Cl)c3)cc(=O)n12`, for which the viability was 41.8%.
In the case of `Cc1cc(N/C=C\C(=O)c2ccc(Cl)c(Cl)c2)no1`, the viability is 84.8%.
Take `COc1ccc(/C(N)=N/OC(=O)Oc2ccccc2)cc1`: the viability was 82.6%.
As to `O=C(OCC#CCSc1nnc(-c2ccncc2)o1)c1sc2ccccc2c1Cl`, the viability was 2.76% (active).
For `Cc1cc(C(=O)Nc2c(C)n(C)n(-c3ccccc3)c2=O)cs1`, the viability was 110%.
With `COc1ccc(-c2oc(/N=C/N3CCCC3)c(C#N)c2-c2ccc(OC)cc2)cc1`, the viability is 99.1%.
For `CCCc1nc(NCc2ccc3c(c2)OCO3)c2nnn(Cc3ccccc3Cl)c2n1` the value was 24.6% (active).
The result for `CCOc1ccc(NC(=O)C2CCCN(C(=O)Nc3ccccc3)C2)cc1` (stereo unspecified) reads 79.5%; that for `O=C(CSc1nnc(-c2cccnc2)n1Cc1ccco1)c1ccc(Cl)cc1`, 95.3%; that for `COC(=O)c1ccc(CSc2ccc3nnc(-c4ccccc4)n3n2)o1`, 71.6%.
For `CCS(=O)(=O)c1ccc2oc(SCC(=O)N3c4ccccc4CC3C)nc2c1` (stereo unspecified) the value was 63.3%; for `CCOC(=O)N1CCN(C(=O)c2ccc(CN(c3ccc(C)c(C)c3)S(C)(=O)=O)cc2)CC1`, 70.5%; for `Cc1ccc(N(CC(=O)Nc2cccc(N(C)S(C)(=O)=O)c2)S(C)(=O)=O)cc1`, 85.4%.
As to `O=C(COc1ccccc1)Nc1nonc1NC(=O)COc1ccccc1`, the viability was 93.3%.
The result for `COc1ccccc1NC1=NC2(CCCC2)N=C(N)N1` reads 91.5%.
The result for `O=S1(=O)C=C(SCCN2CCCC2)c2ccccc21` reads 74.3%; that for `COc1ccc(C2C(C(=O)N3CCN(c4ccc(OC)cc4)CC3)c3ccccc3C(=O)N2C)cc1` (stereo unspecified), 32.2% (active).
On to `N=c1c2c3c(sc2nc2n1CCCCC2)CCCC3`, for which the viability is 84%.
For the compound `CC(=O)Oc1ccc(NC(=O)CCC2CCCCC2)c(C(=O)O)c1`, the viability is 101%.
In the case of `CC(C)NS(=O)(=O)c1ccc(NC(=O)C2CCCCC2)cc1`, the viability is 109%.
Consider `Cn1c(=O)c2cn(-c3cccc4ccccc34)cc2n(C)c1=O`, for which the viability is 47.3%.
For the compound `O=C(Cc1c(O)c2ccccc2[nH]c1=O)NCc1ccccc1`, the viability was 101%.
Regarding `O=C(CN1CCCCCC1)N1c2ccccc2Sc2ccc(C(F)(F)F)cc21`, the viability was 36.8% (active).
As to `CCOC(=O)C1=C(CSc2nnnn2C)N(C)C(=O)NC1c1ccccc1` (stereo unspecified), the viability is 93.1%.
In the case of `Cc1cc(O)cc(O)c1C(=O)Cc1cnn(-c2ccccc2)c1`, the viability is 79.8%.
The result for `Cc1noc(C)c1CSCC(=O)Nc1nc2ccc(Oc3ccccc3)cc2s1` reads 76.8%.
For `CCCCOc1ccc(C(=O)NCc2ccncc2)cc1` the value was 78.5%; for `CN1CCN(CC(=O)Nc2sc3c(c2C#N)CCC(C(C)(C)C)C3)CC1` (stereo unspecified), 2.42% (active).
Take `CCN(CC)C(=O)CN(c1cccc(OC)c1)S(=O)(=O)c1ccc(C)cc1`: the viability is 82.3%.
The result for `COc1ccc(-c2nn(-c3ccccc3)cc2C(=O)Nc2nccs2)cc1OC` reads 17.2% (active); that for `O=C(c1ccc(Cl)cc1)c1ccc(OCC(O)CN2CCCCC2)cc1` (stereo unspecified), 64.1%.
The result for `CCCCOC(=O)Cn1c(=O)n(CC(=O)OCCCC)c2cc(C)ccc21` reads 99.5%; that for `O=C(CCS(=O)(=O)c1cccc2nsnc12)N1CCN(c2ccccc2F)CC1`, 91%.

These data come from PubChem BioAssay AID598 (SRMLSC, 2007).
